From PubChem BioAssay
Activity calls are given as the source filed them.

Assays:
[1] = small molecules captured by biotinylated probe aFSTL3 – biochemical, small-molecule microarray, fluorescence 635/667, stem cell growth factor project, primary screen (AID 1064); settings: higher = more signal;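 note: measures binding of the biotinylated anti-FSTL3 antibody to printed compounds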
[2] = binders from COS7 lysate, DM2A8 probe, primary screen, torsin A project, cell lysate, small-molecule microarray, fluorescence 635/667 (AID 1065); settings: higher = more signal, COS7 lysate expressing mutant human TOR1A
[3] = small molecules captured by biotinylated probe aFGF2 – biochemical, small-molecule microarray, fluorescence 635/667, stem cell growth factor project, primary screen (AID 1067); settings: higher = more signal;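 note: measures binding of biotinylated aFGF2 protein to printed compounds on slides; z-score merges feature fluorescence and signal-to-noise across triplicate slides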
[4] = small molecules captured by biotinylated probe aFGF10 – biochemical, small-molecule microarray, fluorescence 635/667, stem cell growth factor project, primary screen (AID 1071); settings: higher = more signal;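 note: score merges 667 nm spot intensity and signal to noise from triplicate slides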
[5] = molecular target: Neurogenic locus notch homolog protein 2 (Homo sapiens) (UniProt Q04721); assay: small molecules binding Notch2 protein – biochemical, small-molecule microarray, 635 nm fluorescence, stem cell growth factors, primary screen (AID 1073); settings: higher = more signal
Chain of Neurogenic locus notch homolog protein 2 (Homo sapiens) (Q04721 whole entry, looked up, canonical isoform): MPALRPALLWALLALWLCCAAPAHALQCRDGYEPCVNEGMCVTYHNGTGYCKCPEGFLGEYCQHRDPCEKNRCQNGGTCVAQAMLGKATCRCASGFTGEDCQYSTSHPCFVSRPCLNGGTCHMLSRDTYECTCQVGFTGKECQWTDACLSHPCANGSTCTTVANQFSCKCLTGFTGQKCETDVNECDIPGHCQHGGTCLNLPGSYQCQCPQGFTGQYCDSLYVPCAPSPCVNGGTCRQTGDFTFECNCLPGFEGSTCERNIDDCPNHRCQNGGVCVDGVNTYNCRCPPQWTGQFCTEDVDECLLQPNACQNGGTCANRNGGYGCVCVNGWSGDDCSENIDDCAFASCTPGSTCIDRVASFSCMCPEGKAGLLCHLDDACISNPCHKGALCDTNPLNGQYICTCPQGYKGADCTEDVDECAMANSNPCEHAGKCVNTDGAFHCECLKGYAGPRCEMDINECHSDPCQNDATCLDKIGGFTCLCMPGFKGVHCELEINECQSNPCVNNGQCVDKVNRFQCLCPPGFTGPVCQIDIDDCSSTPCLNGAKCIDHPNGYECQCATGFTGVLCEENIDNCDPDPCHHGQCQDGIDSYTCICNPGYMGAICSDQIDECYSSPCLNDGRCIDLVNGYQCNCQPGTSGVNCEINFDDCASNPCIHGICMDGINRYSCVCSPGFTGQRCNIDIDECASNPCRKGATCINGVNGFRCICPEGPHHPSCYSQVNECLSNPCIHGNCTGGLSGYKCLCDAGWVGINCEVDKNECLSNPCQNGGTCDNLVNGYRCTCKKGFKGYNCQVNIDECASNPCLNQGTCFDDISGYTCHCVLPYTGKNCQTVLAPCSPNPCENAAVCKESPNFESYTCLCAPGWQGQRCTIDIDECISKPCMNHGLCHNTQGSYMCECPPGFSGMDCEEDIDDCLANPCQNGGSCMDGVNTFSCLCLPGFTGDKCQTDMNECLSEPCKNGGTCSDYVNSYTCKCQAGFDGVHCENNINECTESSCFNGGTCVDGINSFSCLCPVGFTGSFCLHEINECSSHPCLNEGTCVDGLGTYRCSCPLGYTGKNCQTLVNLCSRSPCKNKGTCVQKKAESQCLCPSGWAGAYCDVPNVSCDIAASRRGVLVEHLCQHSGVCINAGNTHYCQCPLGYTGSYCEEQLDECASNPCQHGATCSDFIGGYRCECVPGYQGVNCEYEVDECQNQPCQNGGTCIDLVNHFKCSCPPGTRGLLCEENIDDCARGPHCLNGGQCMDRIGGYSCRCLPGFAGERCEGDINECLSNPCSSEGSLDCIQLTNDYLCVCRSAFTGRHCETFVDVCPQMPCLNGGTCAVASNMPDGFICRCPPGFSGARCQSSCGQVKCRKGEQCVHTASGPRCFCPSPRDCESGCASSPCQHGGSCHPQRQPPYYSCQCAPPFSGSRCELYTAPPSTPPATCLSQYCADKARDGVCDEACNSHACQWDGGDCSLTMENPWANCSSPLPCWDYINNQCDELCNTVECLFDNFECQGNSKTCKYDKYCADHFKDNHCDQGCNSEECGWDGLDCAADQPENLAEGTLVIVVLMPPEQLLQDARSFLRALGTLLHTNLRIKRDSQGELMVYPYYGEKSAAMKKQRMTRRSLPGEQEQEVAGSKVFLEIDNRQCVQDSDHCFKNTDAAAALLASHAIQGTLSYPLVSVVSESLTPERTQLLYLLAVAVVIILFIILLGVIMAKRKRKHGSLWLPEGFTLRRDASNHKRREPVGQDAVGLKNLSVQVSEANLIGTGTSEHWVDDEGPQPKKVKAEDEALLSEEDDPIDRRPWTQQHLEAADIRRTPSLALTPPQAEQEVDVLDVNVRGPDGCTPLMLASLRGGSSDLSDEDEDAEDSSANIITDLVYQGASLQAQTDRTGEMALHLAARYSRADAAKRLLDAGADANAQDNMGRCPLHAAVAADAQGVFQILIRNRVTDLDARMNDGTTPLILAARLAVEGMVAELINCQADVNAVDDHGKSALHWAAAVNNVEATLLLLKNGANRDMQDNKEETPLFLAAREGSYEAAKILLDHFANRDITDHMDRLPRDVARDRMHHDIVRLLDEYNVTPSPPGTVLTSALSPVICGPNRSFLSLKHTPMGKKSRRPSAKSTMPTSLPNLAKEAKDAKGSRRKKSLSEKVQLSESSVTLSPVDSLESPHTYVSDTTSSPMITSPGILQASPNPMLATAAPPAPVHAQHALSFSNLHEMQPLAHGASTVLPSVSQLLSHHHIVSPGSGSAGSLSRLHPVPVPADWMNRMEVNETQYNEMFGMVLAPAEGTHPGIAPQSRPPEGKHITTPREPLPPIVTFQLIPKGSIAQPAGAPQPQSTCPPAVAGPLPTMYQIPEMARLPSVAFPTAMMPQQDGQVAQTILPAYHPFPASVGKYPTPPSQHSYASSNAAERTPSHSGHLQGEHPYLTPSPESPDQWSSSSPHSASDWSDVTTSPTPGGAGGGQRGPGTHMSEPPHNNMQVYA

[6] = molecular target: Pro-neuregulin-1, membrane-bound isoform (Homo sapiens) (UniProt Q02297); assay: small molecules binding neuregulin-1 protein – biochemical, small-molecule microarray, fluorescence 635/667, psychiatric disease protein project, primary screen (AID 1075); settings: NRG1 binding, 635 nm fluorescence, higher = more signal;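 note: score combines 667 nm spot fluorescence with signal to noise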
Chain of Pro-neuregulin-1, membrane-bound isoform (Homo sapiens) (Q02297 whole entry, looked up, the tested form may be a part, canonical isoform): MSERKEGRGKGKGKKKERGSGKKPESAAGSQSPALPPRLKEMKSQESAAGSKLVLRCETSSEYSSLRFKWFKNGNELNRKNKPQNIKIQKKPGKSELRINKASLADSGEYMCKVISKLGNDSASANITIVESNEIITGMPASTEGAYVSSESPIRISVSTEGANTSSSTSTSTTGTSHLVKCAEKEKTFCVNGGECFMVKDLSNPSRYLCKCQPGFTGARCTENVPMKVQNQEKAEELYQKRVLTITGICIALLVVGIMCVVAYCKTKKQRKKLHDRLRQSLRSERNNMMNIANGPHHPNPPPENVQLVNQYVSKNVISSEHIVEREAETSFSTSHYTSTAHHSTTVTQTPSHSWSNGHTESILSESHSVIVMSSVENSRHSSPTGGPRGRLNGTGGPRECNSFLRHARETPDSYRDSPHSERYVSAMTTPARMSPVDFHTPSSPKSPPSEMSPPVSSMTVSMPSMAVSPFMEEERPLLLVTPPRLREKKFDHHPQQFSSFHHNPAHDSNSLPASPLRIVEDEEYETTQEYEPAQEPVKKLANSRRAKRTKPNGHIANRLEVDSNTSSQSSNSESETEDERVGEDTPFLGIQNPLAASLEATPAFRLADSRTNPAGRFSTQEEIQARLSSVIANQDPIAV

[7] = tested on: Neuregulin-1 EGF-like domain; assay: small molecules binding NRG1 EGF domain – biochemical, small-molecule microarray, 635 nm fluorescence, primary screen (AID 1081); settings: higher = more signal;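 note: binding of the protein to compounds printed on small-molecule microarray slides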
[8] = FRG1 expression reporter modulators in myotubes – cell-based, C2C12 myotubes, firefly/Renilla luciferase, luminescence, FRG1 inhibition for FSHD, primary screen (AID 1084); settings: FRG1 promoter luciferase, higher = more signal, called active from +8 up or from −8 down
[9] = small molecules captured by biotinylated probe aFST – biochemical, small-molecule microarray, fluorescence 635/667, stem cell growth factor project, primary screen (AID 1086); settings: higher = more signal;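 note: score merges 667 nm fluorescence with signal-to-noise of each printed compound spot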
[10] = binders of probe aHhip on microarray, primary screen, stem cell growth factor project, biochemical, small-molecule microarray, fluorescence 635/667 (AID 1087); settings: higher = more signal;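 note: score merges spot fluorescence at 667nm with spot signal to noise ratio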

Row | Structure (SMILES) | composite z-score [1] | composite z-score [2] | composite z-score [3] | composite z-score [4] | composite z-score [5] | composite z-score [6] | composite z-score [7] | z-score [8] | composite z-score [9] | composite z-score [10]
1 | CCCNC(=O)[C@@H]1c2ccccc2C(=O)N(c2ccc(C)cn2)[C@H]1c1ccc(CO)cc1 | 0.901 | 0.0211 | -0.176 | -0.857 | -1.01 | -0.465 | 1.4 | 0.213 (inactive) | -0.348 | -0.258
2 | CC(C)(C)N1C(=O)[C@H]2[C@H]3[C@H](O)[C@H](O)CC(=NO[C@@H]4O[C@H](CO)[C@@H](O)[C@H](O)[C@H]4O)[C@@H]3CC[C@H]2C1=O | -0.549 | -0.151 | -0.0854 | 0.705 | 0.572 | 0.722 | 1.08 | 0.677 (inactive) | 0.135 | -0.0994
3 | COc1ccc(O[C@H]2C=C[C@@H](c3ccccc3)O[C@@H]2CON=C[C@@H](C)[C@H](OCc2ccccc2)C(C)C)cc1 | -0.397 | -0.249 | -0.168 | -0.773 | -0.936 | -0.744 | -0.921 | -1.01 (inactive) | -0.623 | -0.602
4 | CCCC=C(CCC)[C@@H](NC(=O)c1ccc(-c2ccccc2)cc1)c1ccc(C(=O)OC)cc1 | 0.0763 | -0.719 | 0.0827 | 0.0375 | 1.51 | 0.746 | 0.824 | 0.348 (inactive) | 0.801 | 1.81
5 | COc1ccc(OC[C@H]2Cc3c(-c4ccccc4)nc4c(c3CO2)CN(CCOc2ccccc2)CC4)cc1 | -0.133 | 0.228 | -0.172 | 0.79 | 1.16 | 0.679 | 1.11 | 0.114 (inactive) | 0.491 | -0.0618
6 | Cc1ccc(S[C@]2(C(=O)O)CC(=O)N(Cc3ccccc3)[C@@H]2c2ccc(CO)cc2I)cc1 | 0.481 | -0.421 | -0.0494 | -0.333 | -0.143 | 1.8 | 1.03 | -0.406 (inactive) | -0.255 | -0.0994
7 | CO[C@@H]1COC(=O)CC=C[C@@H](C)COC(=O)[C@H](COCc2ccccc2)NC(=O)CC=C[C@H]1C | -0.611 | 2.32 | -0.162 | -0.903 | -0.75 | -0.698 | -0.0535 | -1.05 (inactive) | -0.268 | 0.0749
8 | CC(C)=CCCC(C)=CCON=C1C[C@@H](O)[C@@H](O)[C@@H]2[C@@H]3C(=O)N(C[C@@H]4CCCO4)C(=O)[C@@H]3CC[C@@H]12 | -0.518 | 1 | -0.134 | 0.84 | 0.449 | 0.614 | 1.08 | -0.24 (inactive) | 0.28 | 0.0749
9 | CC(C)NC(=O)[C@@H]1c2ccccc2C(=O)N(CC23CC4CC(CC(C4)C2)C3)[C@H]1c1ccc(CO)cc1 | -0.438 | -0.0125 | -0.0277 | 0.0767 | 1.38 | 0.93 | 1.27 | -3.34 (inactive) | 0.839 | -0.434
10 | C[N+](C)(C)CCCCCCNC(=O)[C@@H]1C[C@@H]2C(=O)N3CCC[C@H]3C(=O)N2[C@@H]1c1cccc(OCCO)c1 | -0.0041 | 0.669 | -0.169 | -0.239 | -0.337 | 0.747 | 1.35 | 5.01 (inactive) | -0.128 | -0.48
11 | C=CCC(OC(C)=O)[C@@H]1[C@@H](N(Cc2cc3ccccc3o2)C(=O)Cc2ccc(F)cc2)c2cc(OCCCO)ccc2N1C(=O)Cc1ccc(OC)cc1 (stereo not given in full) | -0.115 | 0.102 | -0.0409 | 0.351 | -0.383 | 0.16 | -0.707 | -2.16 (inactive) | -0.0711 | 0.0373
12 | CC(C)=C1C(=O)C(c2ccccc2)=C2CN3C(=O)N(CCc4ccccc4)C(=O)[C@]3(Cc3ccc(F)cc3)[C@H]21 | 0.565 | -0.65 | 0.0547 | -0.247 | -1.09 | 1.3 | 0.134 | -0.0896 (inactive) | 0.841 | 0.0722
13 | COC(=O)CC=C[C@H](C)[C@@H](OCc1ccccc1Br)C(C)C | -0.188 | 0.398 | -0.191 | 0.189 | 0.0089 | -0.252 | -0.334 | -0.749 (inactive) | -0.0799 | -0.306
14 | CC(=O)OC[C@H]1O[C@H](C#CCCCc2ccccc2)C=C[C@@H]1OC(C)=O | -0.0129 | 0.105 | -0.083 | 0.73 | 0.2 | 0.505 | 0.765 | -0.13 (inactive) | -0.206 | 0.351
15 | CO[C@@H]1COC(=O)CCC[C@@H](C)[C@H](OC)COC(=O)[C@H](Cc2ccccc2)NC(=O)CC=C[C@H]1C | -0.0731 | 1.42 | -0.186 | -0.904 | -1.13 | -0.87 | -1.25 | 0.0446 (inactive) | -0.104 | -0.134
16 | COC(=O)[C@@H]1N=C(c2ccc(OCCCO)cc2)O[C@@H]1c1ccccc1N=[N+]=[N-] | 1.64 | 0.308 | -0.006 | -0.282 | 0.124 | 1.79 | 1.18 | 3.42 (inactive) | 0.864 | 0.189
17 | CN(C)C(=O)[C@@]1(Cc2ccccc2)N=C(c2ccc(OCCCO)cc2)O[C@H]1c1ccccc1CN=[N+]=[N-] | 1.35 | 1.92 | 0.423 | 1.13 | 1.46 | 1.96 | 1.2 | -1.47 (inactive) | 1.42 | 0.898
18 | C/C=C\[C@@H](NCc1ccccc1Br)[C@@H](O)Cc1ccccc1 | 1.08 | -0.441 | -0.151 | -0.75 | -1.46 | -0.0182 | -0.537 | -0.445 (inactive) | -0.336 | -0.236
19 | COc1ccc([Si](C)(C)[C@H]2[C@H](CC(=O)N3CCC[C@H]3CO)O[C@@]3(C(=O)N(Cc4cccc(N5C(=O)COc6ccccc65)c4)c4ccccc43)[C@@H]2C)cc1 | -0.126 | 0.149 | -0.0148 | 0.893 | 0.308 | 0.563 | 0.983 | -4.78 (inactive) | -0.0678 | -0.0994
20 | O=C1[C@H]2[C@H]3[C@H](O)[C@H](O)CC(=NOCc4ccccc4)[C@@H]3CC[C@H]2C(=O)N1Cc1ccccc1 | -0.226 | 0.304 | -0.125 | 0.264 | 0.758 | -0.0975 | 0.272 | 0.341 (inactive) | 0.281 | -0.0672
21 | CCOC(=O)NN=C1C[C@@H](O)[C@@H](O)[C@@H]2[C@@H]3C(=O)N(C4CCCCC4)C(=O)[C@@H]3CC[C@H]12 | -0.242 | 0.459 | -0.067 | 0.267 | 0.932 | 0.215 | 0.444 | 0.228 (inactive) | 0.142 | -0.0994
22 | CCCCC(=C=CC[C@H](O)c1ccccc1OCCO)C[C@H](O)COCc1ccccc1 | -0.0094 | 0.273 | -0.12 | -0.249 | -0.673 | 0.716 | 0.554 | -1.01 (inactive) | 0.324 | -0.0296
23 | C[C@@H]1C=CCC(=O)OC[C@H](C)C(=O)N[C@@H](C)C(=O)OC1 | -0.329 | 0.907 | -0.162 | 0.0108 | 0.0057 | -0.313 | -0.0497 | -0.98 (inactive) | 0.258 | -0.069
